Values joined by “and” are separate entries in the source; they are usually repeats but may differ in a detail not shown here. Equal entries are not always repeated. The panel holds about 79,000 compounds, 15% with a hit somewhere; the sample as a whole holds those more often. Unmarked numbers belong to inactive results. Active and inactive are the calls of the source. No stated cut-off is given here; in the data, active means growth inhibition above about 70%; inactive means the rest. Where a SMILES comes first, the peptide text is derived from it.
Assay: NCI Yeast Anticancer Drug Screen. Data for the cln2 rad14 strain (AID 165);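 further: 0% = growth equal to vehicle treated cultures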
Conditions: S. cerevisiae cln2 rad14 strain, at 5.0 µM (retest, dose inferred, filed as 0.5), stronger effect = higher value
In short: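 The screen exposed genetically defined yeast (cln2 rad14) to test compounds and scored growth inhibition relative to vehicle-treated controls.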

Compound	growth inhibition
Cc1cccc(Cc2ccccc2Cl)c1O	-7%
OC1CN(Cc2ccccc2)C[C@@H]1O (stereo partly drawn)	17%
BrC(c1cccc2ccccc12)c1cccc2ccccc12	0%
COc1nc(NC2OC(CO)C(O)C(O)C2O)c(Cl)c(=O)n1C (stereo not drawn)	1%
O=S(=O)(CC(Cl)c1ccccc1)c1nc2ccccc2s1 (stereo not drawn)	-14%
CCCCCCCCCCCCOS(=O)(=O)O	0%
O=C(NNc1ccnc2cc(Cl)ccc12)/C(=C/c1ccc2c(c1)OCO2)NC(=O)c1ccccc1	2%
O=C(CCN1CCN2c3ccccc3CCC2C1)c1ccc(F)cc1 (stereo not drawn)	65% and -5%
CC1C[C@]2(C)C(=O)Nc3ccccc3[C@@H]2Nc2ccccc21 (stereo partly drawn)	-6%
Nc1nc(=S)c2ncn(C3OC(CO)C(O)C3O)c2[nH]1 (stereo not drawn)	49%
O=C(O)c1c2ccccc2nc2[nH]c(=O)[nH]c(=O)c12	0%
N#Cc1c(/N=C/c2ccccc2Cl)sc2c1CCC2	26%
CCC1=C(C)/C(=C/c2[nH]c(C)c(CC)c2C)N=C1C	-12% and -15%
O=C(O)c1ccccc1C(=O)O	4%
Cc1cc(C)nc(NS(=O)(=O)c2ccc(Nc3c4ccccc4nc4c(C(=O)NCCCN(CCO)CCO)cccc34)cc2)n1	70% (active)
CCCCCCCCCCCCCCCCCCOCC(COP(=O)([O-])OCC[N+](C)(C)C)OC (stereo not drawn)	-1%
S=c1nc[nH]c2[nH]ccc12	-2%
C=C[C@]1(C)C=C2C(O)CC3C(C)(C)CCC[C@]3(CO)C2CC1 (stereo partly drawn)	13%
c1ccc(-c2cnc(-c3ccc(-c4ncc(-c5ccccc5)o4)cc3)o2)cc1	-11%

Compound	growth inhibition
Nc1ccc2c(ccc3ccc4ccccc4c32)c1	-7%
O/N=C(\CC(O)(C(F)(F)F)C(F)(F)F)c1cccc(Cl)c1	8%
CC(=O)OC1CCC2(C)C(CCC3C4CCC(OC(C)=O)C4(C)CCC32)O1 (stereo not drawn)	-6%
Cc1[nH]c2ccccc2c1C1Cc2ccccc2N1 (stereo not drawn)	10% and 16%
COc1ccc(C2c3cc4c(cc3OC(NNC(N)=O)C2C)OCO4)cc1 (stereo not drawn)	-4%
Oc1ccc(C(O)(c2ccccc2)c2ccccc2)cc1	45% and 29%
COc1ccc(CC(=O)c2ccc(O)cc2O)cc1	64%
COC(=O)C#CC(=O)OC	21%
O=C1OC2=C(c3ccccc3)CCCC2C1=O (stereo not drawn)	-3%
CC(C)C(NC(=O)C(N)CCC(=O)O)C(=O)O (stereo not drawn) (H-Glu-Val-OH; configuration not given here)	5%
CC1(C)CC(=O)C2=C(C1)OC1=C(CC(C)(C)CC1=O)C2c1ccccc1Cl (stereo not drawn)	37%
O=C(CC(=O)CC(O)(c1ccccc1)c1ccccc1)CC(=O)c1ccccc1	-11%
O=Nc1ccc(C=C2C(=O)C=CC2=O)cc1	72% (active)
C[N+]1(Cc2ccc(Cl)c(Cl)c2)CCCC1C1CCCN(Cc2ccc(Cl)c(Cl)c2)C1 (stereo not drawn)	-11%
C[C@H]1CC[C@H]([C@@H](C)[C@H]2[C@@H](O)C[C@H]3[C@@H]4CC[C@H]5C[C@@H](O)CC[C@]5(C)[C@H]4CC[C@]23C)NC1	23% and 1%
CCOP(=O)(OCC)C(C)(CC)NC(=O)C(C(F)(F)F)C(F)(F)F (stereo not drawn)	18%
[N-]=[N+]=NC(=O)Nc1cccc(C(F)(F)F)c1	-3%
NC(C/[N+]([O-])=N/O)C(=O)O (stereo not drawn)	37%
NC(=O)N/N=C/c1ccc([N+](=O)[O-])o1	0%
